Read-out in assay [1]: Vascular endothelial growth factor receptor 2 (Homo sapiens) (UniProt P35968)
The assay can be described thus: BSK_4H_VEGFRII: BioMAP Diversity Plus: 4H Assay for Vascular endothelial growth factor receptor 2 (VEGFR2) Biomarker Activity (AID 2283031).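 For AC50: cell-surface VEGFR2 protein level quantified by ELISA.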 The conditions noted are these: primary human endothelial cells (HUVEC); actives raise or lower the signal. The essentials: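 Primary human umbilical vein endothelial cells (4H system), 24 h exposure; cell-surface VEGFR2 measured by ELISA. Bidirectional fitting versus DMSO; cytotoxicity checked in parallel by SRB total-protein staining.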

Read-out in assay [2]: Human Leukocyte Antigen - DR isotype (HLADR), HLA-DRA (gene 3122)
The assay can be described thus: BSK_BE3C_HLADR: BioMAP Diversity Plus: BE3C Assay for Human Leukocyte Antigen - DR isotype (HLADR) Biomarker Activity (AID 2283032). The conditions noted are these: primary human bronchial epithelial cells; actives raise or lower the signal. The essentials: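 ELISA read-out of HLA-DR on human lung bronchial epithelial primary cells, measured 24 h post-dosing. Both increases and decreases were scored relative to DMSO vehicle.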

Read-out in assay [3]: Vascular cell adhesion molecule 1 (VCAM1), VCAM1 (gene 7412)
The assay can be described thus: BSK_4H_VCAM1: BioMAP Diversity Plus: 4H Assay for Vascular cell adhesion molecule 1 (VCAM1) Biomarker Activity (AID 2283033).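 For outcome: cell-surface VCAM-1 protein measured by ELISA.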 The conditions noted are these: primary human endothelial cells (HUVEC); actives raise or lower the signal. The essentials:
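ELISA read-out of VCAM-1 on human umbilical vein endothelium 24 hours after chemical dosing; gain or loss of signal was fitted relative to DMSO, with sulforhodamine B staining of parallel cultures flagging overt cytotoxicity.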

Read-out in assay [4]: Interferon-gamma inducible Protein 10 (IP10), CXCL10 (gene 3627)
The assay can be described thus: BSK_BE3C_IP10: BioMAP Diversity Plus: BE3C Assay for Interferon-gamma inducible Protein 10 (IP10) Biomarker Activity (AID 2283034). The conditions noted are these: primary human bronchial epithelial cells; actives raise or lower the signal. In outline:
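Chemical is dosed onto human lung bronchial epithelial primary cells, cultures are incubated 24 h, and IP-10 is then quantified by ELISA. Gain or loss of signal is fitted in both directions relative to DMSO.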

Read-out in assay [5]: Monokine induced gamma interferon (MIG), CXCL9 (gene 4283)
The assay can be described thus: BSK_BE3C_MIG: BioMAP Diversity Plus: BE3C Assay for Monokine induced gamma interferon (MIG) Biomarker Activity (AID 2283035).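 For outcome: MIG protein measured by ELISA in BE3C cultures after 24 h of dosing.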 The conditions noted are these: primary human bronchial epithelial cells; actives raise or lower the signal. In outline:
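MIG level was determined by ELISA after 24 h chemical treatment of primary human bronchial epithelial cells. Values were fitted bidirectionally with DMSO as the negative control and activity baseline.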

Read-out in assay [6]: Transforming growth factor beta 1 (TGFb1), TGFB1 (gene 7040)
The assay can be described thus: BSK_BE3C_TGFb1: BioMAP Diversity Plus: BE3C Assay for Transforming growth factor beta 1 (TGFb1) Biomarker Activity (AID 2283036;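 note: TGF-b1 protein level measured by ELISA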). Conditions: primary human bronchial epithelial cells; actives raise or lower the signal. In outline:
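Primary human lung bronchial epithelial cells; compound exposure 24 h; TGF-b1 by ELISA; bidirectional fit, DMSO baseline. Parallel SRB total-protein staining for cytotoxicity.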

Read-out in assay [7]: Plasminogen activator inhibitor-1 (PAI1), SERPINE1 (gene 5054)
The assay can be described thus: BSK_BE3C_PAI1: BioMAP Diversity Plus: BE3C Assay for Plasminogen activator inhibitor-1 (PAI1) Biomarker Activity (AID 2283037). The conditions noted are these: primary human bronchial epithelial cells; actives raise or lower the signal. The essentials:
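Primary human lung bronchial epithelial cells; chemical dosing; 24 h; PAI-1 measured by ELISA; bidirectional fit referenced to DMSO as negative control.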

Read-out in assay [8]: urokinase plasminogen activator (uPA), PLAU (gene 5328)
The assay can be described thus: BSK_BE3C_uPA: BioMAP Diversity Plus: BE3C Assay for urokinase plasminogen activator (uPA) Biomarker Activity (AID 2283038).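 For outcome: uPA protein level quantified by ELISA in cell cultures; uPA read one day after compound addition.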 The conditions noted are these: primary human bronchial epithelial cells; actives raise or lower the signal. In outline:
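Primary human bronchial epithelial cells, uPA measured by ELISA 24 h after dosing. Bidirectional change relative to DMSO; cytotoxicity checked in parallel cultures by sulforhodamine B total-protein staining.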

Read-out in assay [9]: Urokinase-type plasminogen activator receptor (uPAR), PLAUR (gene 5329)
The assay can be described thus: BSK_BE3C_uPAR: BioMAP Diversity Plus: BE3C Assay for Urokinase-type plasminogen activator receptor (uPAR) Biomarker Activity (AID 2283039).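 For outcome: uPAR protein level measured by ELISA on the cells; cells exposed to compound for one day before measurement.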 Conditions: primary human bronchial epithelial cells; actives raise or lower the signal. The essentials:
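Human bronchial epithelial primary cells; chemical exposure 24 h; uPAR by ELISA; bidirectional fit vs DMSO control.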

Read-out in assay [10]: Interleukin-6 (IL6), IL6 (gene 3569)
The assay can be described thus: BSK_CASM3C_IL6: BioMAP Diversity Plus: CASM3C Assay for Interleukin-6 (IL6) Biomarker Activity for (AID 2283040). Conditions: primary human coronary artery smooth muscle cells; actives raise or lower the signal.

Read-out in assay [11]: Tissue plasminogen activator (tPA), PLAT (gene 5327)
The assay can be described thus: BSK_BE3C_tPA: BioMAP Diversity Plus: BE3C Assay for Tissue plasminogen activator (tPA) Biomarker Activity (AID 2283041).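 For outcome: tPA level quantified by ELISA one day after compound addition.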 Conditions: primary human bronchial epithelial cells; actives raise or lower the signal. In outline:
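Primary human lung bronchial epithelial cultures receive test chemical; after 24 h, tPA is quantified by ELISA, and gain or loss of signal is fitted bidirectionally relative to DMSO baseline.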

Read-out in assay [12]: Interleukin-8 (IL8), CXCL8 (gene 3576)
The assay can be described thus: BSK_CASM3C_IL8: BioMAP Diversity Plus: CASM3C Assay for Interleukin-8 (IL8) Biomarker Activity (AID 2283042).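 Note: IL-8 protein level quantified by ELISA.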 Conditions: primary human coronary artery smooth muscle cells; actives raise or lower the signal.

Read-out in assay [13]: Human Leukocyte Antigen - DR isotype (HLADR), HLA-DRA (gene 3122)
The assay can be described thus: BSK_CASM3C_HLADR: BioMAP Diversity Plus: CASM3C Assay for Human Leukocyte Antigen - DR isotype (HLADR) Biomarker Activity (AID 2283043).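 Note: cell-surface HLA-DR protein level quantified by ELISA.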 Conditions: primary human coronary artery smooth muscle cells; actives raise or lower the signal.

Read-out in assay [14]: Macrophage colony-stimulating factor (MCSF), CSF1 (gene 1435)
The assay can be described thus: BSK_CASM3C_MCSF: BioMAP Diversity Plus: CASM3C Assay for Macrophage colony-stimulating factor (MCSF) Biomarker Activity (AID 2283044).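 Note: M-CSF protein amount quantified by ELISA after 24 h exposure.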 Conditions: primary human coronary artery smooth muscle cells; actives raise or lower the signal.

Read-out in assay [15]: Low-density lipoprotein receptor (LDLR), LDLR (gene 3949)
The assay can be described thus: BSK_CASM3C_LDLR: BioMAP Diversity Plus: CASM3C Assay for Low-density lipoprotein receptor (LDLR) Biomarker Activity (AID 2283045).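 Note: LDLR protein level on the cell surface quantified by ELISA.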 Conditions: primary human coronary artery smooth muscle cells; actives raise or lower the signal.

Read-out in assay [16]: Monocyte Chemoattractant Protein-1 (MCP1), CCL2 (gene 6347)
The assay can be described thus: BSK_CASM3C_MCP1: BioMAP Diversity Plus: CASM3C Assay for Monocyte Chemoattractant Protein-1 (MCP1) Biomarker Activity (AID 2283046).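 Note: MCP-1 level quantified by ELISA 24 h after dosing.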 The conditions noted are these: primary human coronary artery smooth muscle cells; actives raise or lower the signal.

The nature of assay [17]: BSK_CASM3C_Proliferation: Cell Proliferation Assessment in the BioMAP Diversity Plus: CASM3C Assay (AID 2283047).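 Note: sulforhodamine B total protein stain as relative cell number at 560 nm; sub-confluent cells exposed 48 h before staining; fitted both ways against DMSO so gain or loss of cell number.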 Conditions: primary human coronary artery smooth muscle cells.
Read-out in assay [18]: Monokine induced gamma interferon (MIG), CXCL9 (gene 4283)
The assay can be described thus: BSK_CASM3C_MIG: BioMAP Diversity Plus: CASM3C Assay for Monokine induced gamma interferon (MIG) Biomarker Activity (AID 2283048).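 Note: MIG protein level measured by ELISA.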 Conditions: primary human coronary artery smooth muscle cells; actives raise or lower the signal.

Read-out in assay [19]: serum amyloid A (SAA), SAA1 (gene 6288)
The assay can be described thus: BSK_CASM3C_SAA: BioMAP Diversity Plus: CASM3C Assay for serum amyloid A (SAA) Biomarker Activity (AID 2283049).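 Note: SAA protein level quantified by ELISA.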 Conditions: primary human coronary artery smooth muscle cells; actives raise or lower the signal.

Assay [20] in a line: BSK_CASM3C_SRB: Viability Assessment in the BioMAP Diversity Plus: CASM3C Assay (AID 2283050).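 Note: total protein by SRB staining as cytotoxicity measure in parallel cultures.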 Conditions: primary human coronary artery smooth muscle cells.

Calls of active or inactive are those of the source. Rule for the calls: active = hit-call score of the fitted dose curve at least 0.9, where 1 is the maximum; inactive = score below 0.9.

The term AC50 denotes the concentration giving half of the maximal activity seen. For `CC(C)(C)C(O)/C(=C\c1ccc(Cl)cc1Cl)n1cncn1` (stereo not given), the half-maximal activity concentration (AC50) in [1] was 27.4 µM (active); in assay [2], 27.5 µM (active); in assay [3], 27.7 µM (active); in assay [4], 31.1 µM (active); in assay [5], 35.1 µM (active); in assay [7], 27.6 µM (active). Also, the AC50 was 30.3 µM (active) in assay [8], 20 µM (active) in assay [9], 8.37 µM (active) in [11] and 20 µM (active) in assay [17]. Further, the outcome in [6], in assay [10], in assay [12], in assay [13], in assay [14] and in [15] was inactive. Besides, the result in [16], in [18], in assay [19] and in assay [20] was inactive.
On to `CC1(C)C(C=C(Cl)Cl)C1C(=O)OC(C#N)c1ccc(F)c(Oc2ccccc2)c1` (stereo not given), for which the outcome in assay [1], in assay [2], in assay [3], in [4], in [5] and in [6] was inactive. Further, the outcome in assay [7], in [8], in assay [9], in assay [10], in assay [11] and in assay [12] was inactive. The outcome in [13], in assay [14], in [15], in assay [16], in [17] and in assay [18] was inactive. The outcome in assay [19] and in [20] was inactive.
Turning to `CCCN(CCC)c1c([N+](=O)[O-])cc(C(F)(F)F)cc1[N+](=O)[O-]`, the result in assay [1], in [2], in [5], in assay [6], in assay [7] and in assay [8] was inactive. Besides, the outcome in assay [9], in [10], in assay [11], in assay [12], in assay [13] and in assay [14] was inactive. The result in [15], in assay [16], in [17], in [18], in [19] and in [20] was inactive. The AC50 in assay [3] is 28.2 µM (active); in [4] it was 25.1 µM (active).
For `COc1cc(OC)nc(NC(=O)NS(=O)(=O)c2cc(NC=O)ccc2C(=O)N(C)C)n1`, the result in [1], in assay [2], in [3], in assay [4], in assay [5] and in [6] was inactive. The result in assay [7], in assay [8], in assay [9], in [10], in assay [11] and in assay [12] was inactive. In addition, the result in assay [13], in assay [14], in [15], in assay [16], in assay [17] and in [18] was inactive. Moreover, the result in assay [19] and in [20] was inactive.
For `CC1(c2ccc(Oc3ccccc3)cc2)OC(=O)N(Nc2ccccc2)C1=O` (stereo not given), the AC50 in assay [1] was 20 µM (active); in assay [3], 15.3 µM (active); in [4], 15 µM (active); in [17] it was 13.7 µM (active). Besides, the outcome in assay [2], in assay [5], in assay [6], in assay [7], in [8] and in [9] was inactive. In addition, the result in assay [10], in assay [11], in [12], in assay [13], in assay [14] and in [15] was inactive. Also, the result in [16], in assay [18], in [19] and in [20] was inactive.
In the case of `O=[N+]([O-])/N=C1\NCCN1Cc1ccc(Cl)nc1`, the outcome in assay [1], in assay [2], in assay [3], in [4], in assay [5] and in [6] was inactive. For the same molecule, the outcome in [7], in assay [8], in assay [9], in assay [10], in [11] and in [12] was inactive. In addition, the outcome in assay [13], in [14], in assay [15], in assay [16], in assay [17] and in assay [18] was inactive. The result in assay [19] and in assay [20] was inactive.
